MRP resist rev: reverses drug resistance mediated by MRP | H69AR cells + 2 uM doxorubicin, CellTiter-Glo, 72 h | differential viability (reversal), % at 10 µM | 0.04% of 85,000 active;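 active means viability drop by adding the cancer drug above about 55%, with treated viability meeting a 40% cutoff, limit read from the data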;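 further: viability without doxorubicin minus viability with 2 µM doxorubicin for each compound; larger differential means the compound sensitizes cells more to doxorubicin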
MRP-1 activ: MRP-1 activation; H69AR cells + doxorubicin, viability rescue, CellTiter-Glo; viability increase, % at 10 µM; 0.61% of 140,000 active; AID 799;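 active means viability gain under doxorubicin at or above a set limit, the compound median plus 3 SD, cut at about 4.7% in these data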;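 further: MRP-1 overexpressing cells given doxorubicin 25 µM after compound pretreatment; 18-22 h compound pretreatment then 72 h with doxorubicin before readout; 0% = doxorubicin-only wells and 100% = vehicle-treated cells without doxorubicin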
GALR2 antag: antagonists of human galanin receptor 2 (GALR2). O43603. GALR2-expressing cells, antagonist mode. inhibition, % at 4 µM. 0.39% of 140,000 active. AID 828;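 further: cells stimulated with galanin 1-16 at roughly its EC80; 0% = agonist challenge control and 100% = basal control without agonist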
Target sequence (O43603 whole entry, looked up): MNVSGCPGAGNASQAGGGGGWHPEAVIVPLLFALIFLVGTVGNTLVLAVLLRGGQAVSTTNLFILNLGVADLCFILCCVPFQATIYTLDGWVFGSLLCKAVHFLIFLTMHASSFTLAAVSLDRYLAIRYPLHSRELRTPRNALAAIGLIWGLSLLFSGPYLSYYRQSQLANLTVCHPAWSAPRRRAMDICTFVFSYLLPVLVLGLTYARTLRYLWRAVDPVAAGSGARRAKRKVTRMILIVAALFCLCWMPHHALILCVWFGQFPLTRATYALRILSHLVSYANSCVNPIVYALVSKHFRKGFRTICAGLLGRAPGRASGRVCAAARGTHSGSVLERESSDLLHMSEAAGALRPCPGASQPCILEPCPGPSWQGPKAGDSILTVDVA
S1P2 antag: blocks the human S1P2 receptor | AID 736 | 0.21% of 97,000 active | inhibition, % at 5 µM | cell-based S1P2 antagonist assay, inhibition at 5 uM | O95136; in the data active means inhibition above about 45%;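 further: CRE beta-lactamase reporter cells expressing human S1P2 stimulated with S1P; 0% = agonist at EC80 alone and 100% = agonist plus reference antagonist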
S1P2 agonist: S1P2 (human) receptor agonism. O95136. 0.46% of 97,000 active. activation, % at 4.5 µM. S1P2-expressing cell line, agonist reporter read-out; in the data active means activation above about 16%;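 further: 0% = vehicle low control and 100% = maximal reference agonist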
GALR2 agonist: agonists of human galanin receptor 2 (GALR2) | AID 803 | 0.48% of 140,000 active | O43603 | GALR2-expressing cells, agonist activation read-out | activation, % (concentration not given with the values); in the data active means activation above about 5%, passing the limit was not always enough;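 further: 0% = vehicle buffer wells and 100% = reference agonist at full effect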
GALR2 blk conf: confirmation of human galanin receptor 2 (GALR2) antagonists | AID 866 | GALR2-expressing cells, antagonist mode, inhibition | inhibition, % at 4 µM | 60% of 480 active | shares compounds with GALR2 antag;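 further: cells stimulated with galanin at about its EC80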
BLA inh counter: beta-lactamase inhibition, GALR2 counterscreen; CHO NFAT-BLA reporter, beta-lactamase FRET, thapsigargin-stimulated; inhibition, % at 4.2 µM; shares compounds with GALR2 antag; AID 867; 36% of 480 active;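 active means inhibition above the mean inhibition across tested compounds plus 3 SD, cut at about 27% in these data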;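 further: 0% = 500 nM thapsigargin stimulated wells and 100% = unstimulated BSA only wells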
* = called active by the depositor; . = not tested or not shown. A selection: hits, their analogues and other compounds. The true share with any hit is near 1.8%. Unless noted, no stated cut-off is given here; in the data, active means inhibition above about 27%; inactive means the rest.

SMILES	MRP resist rev	MRP-1 activ	GALR2 antag	S1P2 antag	S1P2 agonist	GALR2 agonist	GALR2 blk conf	BLA inh counter
COc1ccc(-c2ccc3c(N)c(C(=O)c4cccc(OC)c4)sc3n2)cc1	.	0	29*	18	-8	-3	20	23
CC(=O)OCc1c(C(F)(F)F)nn(C)c1SCc1ccc(Cl)cc1	11	1	6	1	-4	-3	.	.
COc1cccc(COc2cc3ccccc3nc2C)c1	.	4	40*	57*	-4	-2	37*	10
CCN(CC)c1ccc(C(=O)N/N=C(\C)c2ccc(O)cc2)cc1	.	-3	30*	.	.	-3	24	7
NC(=O)c1ccccc1NC(=O)Nc1cccc(Cl)c1Cl	.	-4	53*	.	.	-2	69*	33*
Cn1ncc(Cl)c1C(=O)NC(=S)Nc1sc2c(c1C#N)CCCCC2	.	-1	6	-17	-6	-4	.	.
c1ccc(-c2nc(N3CCCCC3)nc3ccccc23)cc1	-2	0	-2	-19	3	1	.	.
O=C(Nc1ccc([N+](=O)[O-])cc1)Nc1nc(-c2ccc(Cl)s2)cs1	.	-5	32*	.	.	1	38*	20
CCN(CC)S(=O)(=O)N1CCC(C(=O)NC2CCCc3ccccc32)CC1 (stereo not given)	6	-2	16	-11	-3	0	.	.
O=C(OCn1ncc(Cl)c(Cl)c1=O)c1ccc(C(F)(F)F)cc1	.	-8	34*	24	-10	-4	43*	12
COc1ccc(-c2noc(CCC(=O)Nc3ccc4c(c3)OCCO4)n2)cc1	1	-1	28*	-1	-5	-5	7	10
COc1ccc(OC)c(C2=Nn3c(nnc3-c3cccc(OC(C)C)c3)SC2)c1	-16	-2	-21	-30	6	0	.	.
O=C1Nc2ccccc2C12OCC(COc1ccc(Cl)cc1)O2 (stereo not given)	11	1	-6	-28	0	-2	.	.
Cc1cccnc1Nc1nc(-c2ccccn2)cs1	0	-6	27*	12	0	-1	51*	31*
Cc1ccc(-c2cc(C(=O)N(C)Cc3cnn(C)c3C)c3cc(Br)ccc3n2)cc1	.	-4	28*	.	.	0	24	6
Cc1ccnc(N2C(=O)OC(C)(C)C2(C)O)c1 (stereo not given)	2	0	14	.	.	-1	.	.
CCOC(=O)COc1ccc(/C=C/[N+](=O)[O-])c(OCC(=O)OCC)c1	.	-5	27*	-13	-1	-2	31*	14
CCOc1ccc(NC(=O)CNC(=O)c2cn(-c3ccccc3OC)c(=O)c3ccccc23)cc1	12	-2	-3	10	0	-2	.	.
Cc1cc(/C=C2/NC(=O)N(c3ccccc3)C2=O)c(C)n1-c1cccnc1	.	0	2	.	.	0	.	.
Oc1c(Cl)cccc1C=Nc1cc(C(F)(F)F)ccc1N1CCCC1	.	-3	32*	8	-4	-2	16	17
COc1ccc(NC(=S)NNC(=O)c2nnn(-c3ccccc3)c2C)cc1	.	0	7	.	.	-1	.	.
Cc1sc2ncnc(NCC3COc4ccccc4O3)c2c1C (stereo not given)	.	0	39*	.	.	0	46*	11
CCOc1ccc(C(=O)c2cc([N+](=O)[O-])ccc2N2CCOCC2)cc1	.	-4	51*	.	.	2	30*	68*
CC(=O)c1ccc(NC(=O)c2cc3nc4c(c(C(F)(F)F)n3n2)CCCC4)cc1	.	1	31*	-19	-1	-1	2	1
COc1ccc2[nH]c3c(NCc4ccco4)ncnc3c2c1	-4	-7	28*	-4	-10	-2	23	8
SMILES	MRP resist rev	MRP-1 activ	GALR2 antag	S1P2 antag	S1P2 agonist	GALR2 agonist	GALR2 blk conf	BLA inh counter
CCCCCCNS(=O)(=O)c1ccc(NC(=O)C2CCCO2)cc1 (stereo not given)	.	-2	10	.	.	0	.	.
Cc1ccccc1NC(=O)CC(O)(C(F)(F)F)C(F)(F)F	-11	0	2	6	-3	-1	.	.
CCCc1nc(Cl)c(C#N)c2c1CCCC2	.	-2	-3	.	.	-1	.	.
CCOC(=O)CSc1nc(C)cc(=O)[nH]1	-6	1	32*	-3	-11	-3	4	-6
CCOC(=O)/C=c1\s/c(=C\c2ccc(C(F)(F)F)cc2)c(=O)n1CC(=O)NCc1ccco1	.	-6	-5	.	.	0	.	.
CCOC(=O)C(=CNc1ccc(NC2=NCC(C)S2)cc1)C(=O)OCC (stereo not given)	.	-3	33*	.	.	2	45*	37*
Nc1c(C(=O)Nc2nc3ccccc3s2)sc2nc(-c3cccs3)ccc12	.	-7	41*	73*	-13	0	49*	49*
Cc1[nH]c2ccccc2c1-c1nc2ccccc2[nH]1	-6	-4	42*	.	.	-2	49*	11
Cc1ccc(Nc2nc(-c3c(C)nc4ccccn34)cs2)cc1	.	-5	34*	23	-4	-2	40*	59*
Cc1sc2ncnc(NCc3ccccc3)c2c1C	-10	-2	29*	32	-7	-1	20	14
CCCC(=O)Nc1nc(C)c(-c2csc(Nc3ccccc3OC)n2)s1	.	-3	-21	6	-4	1	.	.
CC(=O)N1CCN(c2ccc(NC(=O)c3ccc(C)cc3)cc2)CC1	-26	-2	-3	18	-8	0	.	.
Cc1ccc(Nc2nnc(-c3ccncc3)s2)c(Br)c1	.	-1	7	.	.	1	.	.
CCN(CC)c1ccc(/C=N/Nc2nc3ccccc3[nH]2)cc1	.	-6	42*	.	.	4	35*	23
Cc1nc2ccc(NS(=O)(=O)c3ccc4c(c3)OCCO4)cc2s1	.	-2	34*	22	-3	-2	26	13
O=C(c1ccccc1)c1ccc2nc(-c3ccc(NC(=O)c4ccccc4F)cc3)[nH]c2c1	.	-4	39*	31	-8	4	31*	10
O=C(/C=C/c1ccc(Cl)cc1)NC(=S)Nc1ccc(NC(=O)c2ccco2)cc1	.	-5	46*	.	.	-2	53*	23
O=C(c1ccco1)N1CCN(c2nc(-c3ccc(F)cc3)cs2)CC1	-3	2	-5	6	-3	-1	.	.
O=C(CSc1nc2ccccc2c(=O)[nH]1)c1cccs1	-4	-1	1	-9	-2	-1	.	.
COc1ccc(N2CC(NC(=O)NCC(C)C)CC2=O)cc1 (stereo not given)	.	1	-9	.	.	-1	.	.
O=C1C=CC(=O)C(C2=C3C(=O)N(CCc4ccccc4)CC(=O)N3CCC2)=C1	.	2	39*	.	.	0	60*	81*
CCC(C)N1C(=O)CCC1C(=O)O (stereo not given)	5	0	-4	-1	-6	0	.	.
O=C(CN(CC1CCCO1)C(=O)CCC(=O)Nc1ccccn1)NCc1ccccc1 (stereo not given)	12	0	30*	-4	-3	-3	8	9
